This is part of a sample that, as a whole, favours compounds with a hit. Of some 83,000 tested, about 20% had one in any assay.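 Note: values are percent growth. 100 is the growth of untreated cells, values between 100 and 0 indicate rising inhibition; between -100 and 0 indicates cell death.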 A number with no mark means an inactive call. Activity calls are given as the source filed them. The calls were made as follows: active = growth percent below 10; inactive = the rest.

Some test systems named below: NCI-H23 lung; NCI-H226 lung; NCI-H322M lung; HOP-62 NSCLC; NCI-H460 lung; HOP-92 NSCLC; NCI-H522 lung; A549/ATCC NSCLC; 786-0 renal; COLO 205 colon; DU-145 prostate; K-562 leukemia; MALME-3M melanoma; MDA-MB-231 breast; RXF 393 renal; SF-268 CNS; SF-295 CNS; SF-539 CNS; UACC-257 melanoma; M14 melanoma.
Assay in all cases: NCI-60 one-dose screen, 48 h (100 = growth as untreated, 0 = no growth, -100 = all killed)
What all share (conditions): 10 µM unless noted

`COC(=O)C1=C(C(=O)ONCCN(C)C)C2C=CC1(C(Cc1ccccc1)Nc1ccc(F)cc1)O2` (stereo not given): the growth in the assay with NCI-H23 lung was 91.6%; in the assay on NCI-H226 lung it was 108%; in the assay on NCI-H322M lung, 92.8%; with HOP-62 NSCLC, 101%; in the assay on NCI-H460 lung, 113%; in the assay on HOP-92 NSCLC, 89.7%. Further, the growth is 19.2% in the assay with NCI-H522 lung; 98.1% in the assay on A549/ATCC NSCLC; 106% with 786-0 renal; -14.7% (active) in the assay with COLO 205 colon; 95.6% in the assay on DU-145 prostate; 10.5% in the assay with K-562 leukemia. The growth is -9.2% (active) with MALME-3M melanoma; 108% in the assay on MDA-MB-231 breast; 111% with RXF 393 renal; 91.7% with SF-268 CNS; 113% with SF-295 CNS; 97.3% in the assay with SF-539 CNS. Besides, the growth in the assay on UACC-257 melanoma was 104%; with M14 melanoma, 101%.
`O=C1CCCN1c1cccc2cccnc12`: the growth with NCI-H23 lung is 92.9%; in the assay on NCI-H226 lung, 98.8%; in the assay with NCI-H322M lung, 102%; in the assay with HOP-62 NSCLC, 94.4%; in the assay on NCI-H460 lung, 102%; with HOP-92 NSCLC, 103%. The growth with NCI-H522 lung is 96%; in the assay on A549/ATCC NSCLC, 99%; in the assay with 786-0 renal, 97.5%; in the assay on COLO 205 colon it was 108%; in the assay on DU-145 prostate, 111%; in the assay with K-562 leukemia it was 96.4%. The growth is 109% with MALME-3M melanoma; 99% in the assay on MDA-MB-231 breast; 102% in the assay with RXF 393 renal; 97.9% in the assay with SF-268 CNS; 102% in the assay on SF-295 CNS; 98.9% in the assay with SF-539 CNS. In addition, the growth is 102% in the assay with UACC-257 melanoma and 103% with M14 melanoma.
Consider `CCNNC(=O)[C@@H]1[C@H](c2cc(OC)c(OC)c(OC)c2)c2cc3c(cc2[C@H](O)[C@H]1CO)OCO3`, for which the growth is 24% in the assay with NCI-H23 lung; -21.5% (active) in the assay on NCI-H226 lung; 43.7% in the assay on NCI-H322M lung; 36.3% with HOP-62 NSCLC; 1.59% (active) with NCI-H460 lung; 9.16% (active) in the assay with HOP-92 NSCLC. Also, the growth was -18.7% (active) in the assay on NCI-H522 lung; 9.99% (active) in the assay with A549/ATCC NSCLC; 0.908% (active) with 786-0 renal; -63.6% (active) in the assay on COLO 205 colon; -24% (active) in the assay on DU-145 prostate; 13.7% in the assay with K-562 leukemia. For the same compound, the growth is 56.3% with MALME-3M melanoma; 39.6% with MDA-MB-231 breast; 15.3% in the assay on RXF 393 renal; 31.1% in the assay on SF-268 CNS; 9.93% (active) in the assay with SF-295 CNS; -10.9% (active) in the assay with SF-539 CNS. In addition, the growth with UACC-257 melanoma is 53%; in the assay with M14 melanoma, -19.5% (active).
Regarding `CC(O)/C=C/C=C/C(O)CC/C=C/C(=O)NCC(C)(C)O` (stereo not given), the growth in the assay with NCI-H23 lung is 95.3%; in the assay with NCI-H226 lung it was 108%; in the assay on NCI-H322M lung, 106%; with HOP-62 NSCLC, 110%; in the assay on NCI-H460 lung it was 101%; in the assay on HOP-92 NSCLC it was 96.1%. Besides, the growth in the assay with NCI-H522 lung was 79.4%; in the assay on A549/ATCC NSCLC, 96.1%; in the assay with 786-0 renal it was 109%; with COLO 205 colon it was 118%; with DU-145 prostate, 106%; in the assay with K-562 leukemia it was 72.8%. Besides, the growth was 112% in the assay with MALME-3M melanoma; 111% with MDA-MB-231 breast; 121% in the assay with RXF 393 renal; 108% in the assay on SF-268 CNS; 107% in the assay on SF-295 CNS; 109% with SF-539 CNS. Also, the values for the growth in the assay on UACC-257 melanoma and in the assay with M14 melanoma were 91.5% and 101%, respectively.
As for `Fc1ccc(-n2cc(COc3ncnc4sc5c(c34)CCCC5)nn2)cc1Cl`, the growth in the assay with NCI-H23 lung is 96.8%; in the assay on NCI-H226 lung it was 94.4%; in the assay on NCI-H322M lung, 100%; in the assay on HOP-62 NSCLC, 96.3%; in the assay with NCI-H460 lung, 102%; with HOP-92 NSCLC it was 109%. For the same compound, the growth was 84% in the assay on NCI-H522 lung; 98.4% in the assay with A549/ATCC NSCLC; 98.1% in the assay with 786-0 renal; 109% in the assay on COLO 205 colon; 105% with DU-145 prostate; 95.5% with K-562 leukemia. The growth in the assay on MALME-3M melanoma is 92.1%; in the assay on MDA-MB-231 breast, 95.8%; in the assay on RXF 393 renal, 103%; in the assay on SF-268 CNS, 95.8%; in the assay with SF-295 CNS, 105%; with SF-539 CNS it was 98.8%. Moreover, the values for the growth in the assay with UACC-257 melanoma and in the assay on M14 melanoma were 102% and 94.2%, respectively.
`O=C(OC(OC(=O)c1cc(Cl)cc(Cl)c1)c1cccc2ccccc12)c1ccccc1` (stereo not given): the growth in the assay with NCI-H23 lung was 93.6%; in the assay with NCI-H226 lung, 98.7%; in the assay on NCI-H322M lung, 101%; in the assay on HOP-62 NSCLC it was 99.5%; in the assay on NCI-H460 lung it was 107%; with HOP-92 NSCLC, 101%. Also, the growth in the assay with NCI-H522 lung is 80.4%; with A549/ATCC NSCLC, 92.6%; in the assay with 786-0 renal, 101%; in the assay on COLO 205 colon it was 112%; with DU-145 prostate, 103%; with K-562 leukemia, 92.1%. The growth with MALME-3M melanoma is 91%; with MDA-MB-231 breast, 95.5%; with RXF 393 renal, 110%; with SF-268 CNS it was 94.8%; in the assay on SF-295 CNS it was 107%; in the assay with SF-539 CNS, 103%. Besides, the growth in the assay with UACC-257 melanoma is 96.1%; in the assay on M14 melanoma, 101%.
Regarding `FC(F)(F)c1cccc(Nc2ccccc2)c1`, the growth in the assay with NCI-H23 lung was 94.2%; in the assay with NCI-H226 lung, 97.6%; in the assay on NCI-H322M lung, 109%; with HOP-62 NSCLC it was 105%; with NCI-H460 lung, 104%; in the assay on HOP-92 NSCLC, 101%. Further, the growth in the assay on NCI-H522 lung is 98.6%; in the assay with A549/ATCC NSCLC, 97.3%; in the assay on 786-0 renal it was 101%; with COLO 205 colon, 105%; in the assay with DU-145 prostate it was 110%; in the assay on K-562 leukemia, 95.5%. Moreover, the growth in the assay with MALME-3M melanoma was 99.7%; in the assay with MDA-MB-231 breast, 104%; in the assay with RXF 393 renal, 109%; with SF-268 CNS, 103%; in the assay with SF-295 CNS it was 99.9%; in the assay on SF-539 CNS it was 95.5%. For the same compound, the growth in the assay with UACC-257 melanoma is 97.4%; in the assay with M14 melanoma, 106%.

The record behind these values is PubChem BioAssay (NCI).
